Source: PubChem BioAssay (NCATS)
Results filed as inconclusive are left out. Where a call stands in place of a potency, no number is given. Activity calls are given as the source filed them. Unless noted, calls follow the shape of the dose curve; as a rule, active = well fitted curve in the direction sought with a large enough effect; inconclusive = small, poorly fitted or top-dose-only effect, or another doubt; inactive = no such curve, though single readings can be large; an effect the other way counts as inactive or inconclusive.

Assays:
[1] = target: Aldehyde dehydrogenase, mitochondrial (Homo sapiens) (UniProt P05091); test: qHTS for Inhibitors of the Aldehyde Dehydrogenase Family (ALDH2) Confirmatory screens (AID 2061303; active = well fitted inhibition curve with a large enough effect; title and protocol of this record describe different tests; also: nearly all actives have a fitted effect of over 45% in size)
[2] = target: Aldehyde dehydrogenase, mitochondrial (Homo sapiens) (UniProt P05091); test: qHTS for Inhibitors of the Aldehyde Dehydrogenase Family (ALDH2) Primary screen (AID 2061308); also: nearly all actives have a fitted effect of over 55% in size
[3] = target: Retinal dehydrogenase 2 (Homo sapiens) (UniProt O94788); test: qHTS for Inhibitors of the Aldehyde Dehydrogenase Family (ALDH1A2) Confirmation screens (AID 2061314); also: nearly all actives have a fitted effect of over 65% in size
[4] = target: Retinaldehyde dehydrogenase 3 (Homo sapiens) (UniProt P47895); test: qHTS for Inhibitors of the Aldehyde Dehydrogenase Family (ALDH1A3) Primary screen (AID 2061315)
[5] = target: Aldehyde dehydrogenase 1A1 (Homo sapiens) (UniProt P00352); test: qHTS for Inhibitors of the Aldehyde Dehydrogenase Family (ALDH1A1) Confirmatory screens (AID 2061316); also: nearly all actives have a fitted effect of over 65% in size
[6] = target: Retinaldehyde dehydrogenase 3 (Homo sapiens) (UniProt P47895); test: qHTS for Inhibitors of the Aldehyde Dehydrogenase Family (ALDH1A3) Confirmatory screens (AID 2061311); also: nearly all actives have a fitted effect of over 60% in size
[7] = target: Retinaldehyde dehydrogenase 3 (Homo sapiens) (UniProt P47895); test: qHTS for Inhibitors of the Aldehyde Dehydrogenase Family (ALDH1A3) Validation screen (AID 2061312); also: nearly all actives have a fitted effect of over 45% in size
[8] = qHTS for Inhibitors of the Aldehyde Dehydrogenase Family (ALDH1A2, ALDH1A3, ALDH2, ALDH3A1) (AID 2061307); also: test system not described further here; nearly all actives have a fitted effect of over 50% in size
Potency is read from the fitted curve at half-maximal effect.

N#Cc1c(-c2ccc(Cl)c([N+](=O)[O-])c2)no[n+]1[O-]
Potency [1]: 2.83 µM (active) | Potency [2]: 0.398 µM (active) | Potency [3]: 2.83 µM (active) | Potency [4]: inactive | Potency [5]: 7.98 µM (active)

CCOC(=O)c1ccc(O)c2ncc(N3CCC(C(=N)N)CC3)cc12
Potency [1]: inactive | Potency [2]: inactive | Potency [6]: 8.96 µM (active) | Potency [5]: inactive

COc1ccc(-c2csc(NC(=O)c3ccncc3NS(=O)(=O)c3ccc(C)cc3)n2)cc1
Potency [1]: inactive | Potency [2]: inactive | Potency [6]: inactive | Potency [4]: inactive | Potency [5]: 22.5 µM (active)

S=C(Nc1ccccn1)c1ccccn1
Potency [1]: 28.3 µM (active) | Potency [2]: 11.2 µM (active) | Potency [6]: 6.34 µM (active) | Potency [5]: 5.65 µM (active)

Nc1ncc(-c2cccc(-c3nn4c(=O)cc(N5CCNCC5)nc4s3)c2)cn1
Potency [1]: 14.2 µM (active) | Potency [2]: inactive | Potency [3]: 11.3 µM (active) | Potency [4]: inactive

N#Cc1c(-c2cccc(O)c2)no[n+]1[O-]
Potency [1]: inactive | Potency [2]: inactive | Potency [3]: 2.52 µM (active) | Potency [4]: inactive

CN(C)c1cccc(-c2csc(N3CCC(C(N)=O)CC3)n2)c1
Potency [1]: 12.7 µM (active) | Potency [2]: inactive | Potency [6]: 12.7 µM (active) | Potency [4]: inactive | Potency [5]: 11.3 µM (active)

CC(=O)c1ccc(N2CCN(S(=O)(=O)c3ccc4c(c3)n(C)c(=O)n4C)CC2)cc1
Potency [1]: 0.316 µM (active) | Potency [2]: inactive | Potency [6]: 2.01 µM (active) | Potency [5]: inactive

O=c1[nH]c(CN2CCOCC2)nc2sc3c(c12)CCC3
Potency [1]: inactive | Potency [2]: inactive | Potency [6]: 11.3 µM (active) | Potency [4]: inactive | Potency [5]: inactive

O=C(/C=C/c1cccnc1)Nc1cccc([S+](=O)([O-])Nc2ccccc2F)c1
Potency [1]: inactive | Potency [2]: inactive | Potency [3]: 11.3 µM (active) | Potency [4]: inactive | Potency [5]: inactive

O=C(c1ccc(-c2cnc3c(O)cccc3c2)cc1)N1CCNCC1
Potency [1]: inactive | Potency [2]: inactive | Potency [3]: inactive | Potency [4]: inactive

O=C1CCc2cc(S(=O)(=O)Nc3cc(F)cc(Cl)c3)c(F)cc2N1
Potency [1]: inactive | Potency [2]: inactive | Potency [6]: inactive | Potency [4]: inactive | Potency [5]: inactive

CC(C)(C)Nc1nc(C#N)nc(Nc2ccccc2)n1
Potency [1]: inactive | Potency [2]: inactive | Potency [6]: inactive | Potency [4]: inactive | Potency [5]: inactive

Cc1noc(C)c1-c1ccc2ncnc(NCc3ccc(F)cc3)c2c1
Potency [1]: 12.6 µM (active) | Potency [2]: inactive | Potency [6]: 12.6 µM (active) | Potency [4]: inactive | Potency [5]: 20.1 µM (active)

Cc1nc(NCc2ccc(-c3cccnc3)cc2)c2ccccc2n1
Potency [1]: inactive | Potency [2]: inactive | Potency [3]: inactive | Potency [4]: inactive | Potency [5]: inactive

CSc1ccc(C(=O)N[C@@H]2CCCC[C@@H]2NC(=O)CNC(=O)c2cc(C(F)(F)F)ccc2NC(=O)NC(C)C)cc1
Potency [2]: inactive | Potency [7]: inactive | Potency [4]: inactive

Cc1nnc(-c2ccc3occ(-c4ccc(S(C)=O)cc4)c3c2)o1 (stereo not drawn)
Potency [2]: inactive | Potency [6]: 0.631 µM (active) | Potency [5]: inactive

Cc1ccc2nc3sc(C(=O)NC4CCCC4)cc3cc2c1
Potency [1]: inactive | Potency [2]: inactive | Potency [4]: inactive

CC(CCc1ccc(O)cc1)O[C@@H]1O[C@H](CO[C@@H]2OC(CO)[C@H](O)[C@H]2O)[C@@H](O)[C@H](O)[C@H]1O (stereo partly drawn)
Potency [2]: inactive

COc1ccnc(NC(=S)N2CCN(c3ccc(Cl)c(Cl)c3)CC2)c1
Potency [1]: 4.47 µM (active) | Potency [2]: 15.8 µM (active) | Potency [3]: 3.57 µM (active) | Potency [5]: 4 µM (active)

CC(C)(N)c1ncc(-c2ccc(OC(F)(F)F)cc2)[nH]1
Potency [2]: inactive | Potency [7]: inactive | Potency [4]: inactive

O=C(OCC#CCSc1nnc(-c2cccc3ccccc23)o1)C1CC1
Potency [1]: inactive | Potency [2]: inactive | Potency [4]: inactive

C=CC(=O)N1CCN(C(=O)CNc2cc(I)c(Cl)cc2O)CC1
Potency [8]: 2.25 µM (active) | Potency [2]: inactive | Potency [6]: 1.79 µM (active) | Potency [7]: 7.08 µM (active) | Potency [3]: 28.3 µM (active) | Potency [4]: 2.82 µM (active) | Potency [5]: 2.83 µM (active)

CC(F)(F)CN1CCOc2c(nn(-c3ccccc3Cl)c2-c2ccc(Cl)cc2)C1=O
Potency [2]: inactive | Potency [7]: inactive | Potency [4]: inactive

COc1cc(C[C@H]2C(=O)OC[C@@H]2Cc2ccc(OC)c(OC)c2)ccc1O
Potency [8]: 0.251 µM (active) | Potency [2]: inactive | Potency [4]: inactive

O=C(/C=C/c1ccccc1O)O[C@@H]1O[C@H](CO)[C@@H](O)[C@H](O)[C@H]1O
Potency [2]: inactive

CC(/C=C/C1(O)C(C)CC(O)CC1(C)C)OC1OC(CO)C(O)C(O)C1O (stereo not drawn)
Potency [2]: inactive

COC(=O)C1=COC(O[C@@H]2O[C@H](CO[C@@H]3O[C@H](COC(=O)/C=C\c4ccc(O)cc4)[C@@H](O)[C@H](O)[C@H]3O)[C@@H](O)[C@H](O)[C@H]2O)C2C(CO)=CCC12 (stereo partly drawn)
Potency [2]: inactive

N#Cc1cnc2c(Cl)cc(NCc3cn(CCN4CCCCCC4)nn3)cc2c1Nc1ccc(F)c(Cl)c1
Potency [2]: inactive

CC1=C(CCC(C)O[C@@H]2O[C@H](CO)[C@@H](O)[C@H](O)[C@H]2O)C(C)(C)CC(O)C1 (stereo partly drawn)
Potency [2]: inactive

Cc1ccc2nc3sc(C(=O)NC4CCCCC4)cc3cc2c1
Potency [1]: inactive | Potency [2]: inactive | Potency [4]: inactive

Cc1ccnc(NC(=S)N2CCN(c3cccc(Cl)c3Cl)CC2)c1
Potency [1]: 11.3 µM (active) | Potency [2]: 6.31 µM (active) | Potency [3]: 14.2 µM (active) | Potency [5]: 3.18 µM (active)

CC1(C)CC[C@]2(CO[C@@H]3O[C@H](CO)[C@@H](O)[C@H](O)[C@H]3O)[C@@H](O)C[C@]3(C)C(=CCC4[C@@]5(C)CC[C@H](O[C@@H]6O[C@H](CO[C@@H]7O[C@H](CO[C@@H]8OC[C@@H](O)[C@H](O)[C@H]8O)[C@@H](O)[C@H](O)[C@H]7O)[C@@H](O)[C@H](O)[C@H]6O)C(C)(C)C5CC[C@]43C)[C@@H]2C1 (stereo partly drawn)
Potency [2]: inactive

O=C(NCCN1CCOCC1)c1cc2c(Oc3ccc(NC(=O)C4(C(=O)Nc5ccc(F)cc5)CC4)cc3)ccnc2[nH]1
Potency [2]: inactive | Potency [7]: inactive | Potency [4]: inactive
